Experimental data taken from PubChem BioAssay.
A number with no mark means an inactive call. The source made the active and inactive calls. Cut-off read from the data, not from the text of the source: active = fold change permeability below about 0.7 or above about 1.3; inactive = in between.

Assay: compounds altering in vitro BBB leakiness – cell-based, FITC-avidin fluorescence, HTS, primary screen (AID 1963498); note: test concentration not given here
Details: brain endothelial barrier, actives lie on both sides

Row | Structure (SMILES) | fold change permeability
1 | CC(C)Cn1c(=O)n(C)c(=O)c2[nH]cnc21 | 0.7 (active)
2 | O=C(O)CCC(C(=O)O)N1C(=O)c2ccccc2C1=O (configuration not stated) | 1
3 | O=c1c2ccccc2nc2n1CCc1c-2[nH]c2ccccc12 | 1.8 (active)
4 | COc1ccc(S(=O)(=O)Nc2c(C)cc(C)cc2C)cc1 | 1.4 (active)
5 | O=c1c(O)c(-c2ccc(O)c(O)c2)oc2cc(O)cc(O)c12 | 0.9
6 | O=C1Nc2nc(-c3c(O)cccc3OCC3CC3)cc([C@@H]3CCCNC3)c2CO1 | 1.6 (active)
7 | CC[C@H](NC(=O)c1c(O)c(-c2ccccc2)nc2ccccc12)c1ccccc1 | 1.1
8 | COc1cc2c[n+](C)c3c4cc5c(cc4ccc3c2cc1OC)OCO5 | 1.1
9 | NC(=NCc1ccccc1)NC(=O)c1nc(Cl)c(N)nc1N | 1
10 | CN(C)CCC(c1ccc(Cl)cc1)c1ccccn1 (configuration not stated) | 1.1
11 | N=C(N)SCCc1cnc[nH]1 | 0.7 (active)
12 | CN1CCN(c2nc3cc(C(F)(F)F)ccc3n3cccc23)CC1 | 1.7 (active)
13 | O=C1N(c2ccccc2)c2ccccc2C1(Cc1ccncc1)Cc1ccncc1 | 0.9
14 | O=C(O)CCCCC1CCSS1 (configuration not stated) | 0.7 (active)
15 | C[C@H](NCCc1ccc(O)cc1)[C@H](O)c1ccc(O)cc1 | 0.7 (active)
16 | Nc1c(C(=O)Nc2c(F)cc(F)cc2Br)sc2nc3c(cc12)CCC3 | 0.9
17 | Cn1c(CNc2ccc(C(=N)N)cc2)nc2cc(C(=O)N(CCC(=O)O)c3ccccn3)ccc21 | 1.1
